# Wee1 stabilizer – inhibitors of human Wee1 degradation. HeLa Luc-Wee1K328M stability, luciferase luminescence; 100% = proteasome inhibitor MG132 effect. P30291. AID 1321. hit rate 1.2% among 220,000. reporter increase, % at 5 µM;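 active means activation above the mean of all tested compounds plus 3 SD, set per screening run, cut at about 8.8% in these data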;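 further: cells exposed to compound for 20 h before luminescence read; 0% = DMSO alone and 100% = MG132 at 30 µM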
# Target sequence (P30291 whole entry K328M): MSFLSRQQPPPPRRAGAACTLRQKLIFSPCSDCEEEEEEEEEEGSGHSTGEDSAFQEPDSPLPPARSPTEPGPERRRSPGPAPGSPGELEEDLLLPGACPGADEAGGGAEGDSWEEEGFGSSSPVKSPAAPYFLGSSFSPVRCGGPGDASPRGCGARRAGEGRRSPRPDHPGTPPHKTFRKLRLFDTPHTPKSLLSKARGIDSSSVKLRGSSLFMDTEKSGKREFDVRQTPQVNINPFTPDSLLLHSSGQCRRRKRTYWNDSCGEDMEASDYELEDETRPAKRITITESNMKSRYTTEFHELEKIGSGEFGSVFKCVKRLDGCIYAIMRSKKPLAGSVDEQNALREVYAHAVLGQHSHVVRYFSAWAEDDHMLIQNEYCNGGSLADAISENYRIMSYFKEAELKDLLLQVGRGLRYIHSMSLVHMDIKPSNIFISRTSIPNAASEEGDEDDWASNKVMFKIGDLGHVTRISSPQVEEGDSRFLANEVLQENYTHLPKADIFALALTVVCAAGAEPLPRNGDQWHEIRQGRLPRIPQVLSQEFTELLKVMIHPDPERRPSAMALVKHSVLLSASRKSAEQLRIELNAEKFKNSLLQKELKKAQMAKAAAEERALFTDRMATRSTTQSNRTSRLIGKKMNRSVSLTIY
# HSV augment – increases HSV replication in cells | HSV replication augmentation in cells, fold increase | maximum fold increase | hit rate 0.005% among 220,000 | AID 1956; in the data active means maximum fold increase above about 1.5; tested in PC3 cells
# TNF death inh – inhibitors of TNF-alpha induced necroptosis in Jurkat FADD-/- cells. hit rate 0.068% among 220,000. Jurkat FADD-/- TNF necroptosis rescue, ATP luminescence, 24 h; 0 = TNF only, 100 = no-TNF cells. AID 463075. activation (protection from cell death), % at 10 µM;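 active means activation, meaning protection from cell death, of at least 50% relative to plate controls; inactive means activation below 50%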;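 further: necroptosis triggered by 40 ng/mL TNF-alpha added together with compound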
# V-ATPase pHluor – alters yeast V-ATPase proton transport | response, % at 10 µM | AID 504577 | hit rate 0.37% among 350,000 | S. cerevisiae, pHLuorin cytosolic pH fluorescence; in the data active means response mostly above about 7.3%, no sharp cut-off; inactive means mostly below about 5.4%; further: actives read high
# zVAD death inh – L929 zVAD cell death inhibition. hit rate 0.38% among 220,000. L929 zVAD necroptosis rescue, ATP luminescence, 24 h; with zVAD 60 µM. viability rescue, % at 10 µM;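 active means activation, scaled between plate controls, above about 75%, limit read from the data; inactive means activation under that limit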;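 further: 0% = zVAD with DMSO and 100% = DMSO alone without zVAD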
# zVAD death conf – confirmed blocker of zVAD induced death in L929 cells; shares compounds with zVAD death inh; L929 zVAD-induced necroptosis rescue, ATP luminescence, 24 h; activation (protection from necroptosis), % at 10 µM; hit rate 16% among 760; AID 463117;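 active means mean protection from necroptosis of at least 50% over duplicate tests; inactive means mean protection below 50%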;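 further: 0% = cells with zVAD alone and 100% = vehicle cells without zVAD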
# * hit, by the source's call; i = inactive; · = no result given. Rows were chosen to be rich in hits. Some 1.4% of all compounds tested hit in one or more screens of this group.
SMILES,Wee1 stabilizer,HSV augment,TNF death inh,V-ATPase pHluor,zVAD death inh,zVAD death conf
COC(=O)c1c(C)[nH]c(C(=O)OCc2ccc(F)cc2)c1C,5.0,i,1.5,2.1,78.8*,3.2
CC(=O)c1c(C)[nH]c(C(=O)OCc2cccc(Cl)c2)c1C,0.7,i,-0.6,-3.1,78.7*,7.9
COc1ccc(OCc2nnc(NC(=O)Nc3ccccc3F)s2)cc1,-3.2,i,3.2,1.2,83.4*,4.6
CC(=O)c1c(C)[nH]c(C(=O)OCC(=O)NCCc2ccc(F)cc2)c1C,-4.0,i,-3.4,3.5,0.8,·
Cc1ccc(C)c(N2CCN(C(=O)c3ccc(CS(=O)Cc4cccc(Cl)c4)o3)CC2)c1 (stereo not drawn),·,·,·,3.1,·,·
COc1ccc(C(=O)Nc2ncc(C)s2)cc1S(=O)(=O)N1CCCC1,-0.5,i,13.0,-1.4,88.6*,1.7
COc1ccc(-c2oc3ncnc(NCCCN4CCOCC4)c3c2-c2ccc(OC)cc2)cc1,0.6,i,-5.6,0.6,76.7*,-0.3
COc1ccc(OCCC(=O)NCC23CC4CC(CC(C4)C2)C3)cc1,4.2,i,1.1,0.0,94.4*,4.1
CC(=O)/C=C(\C)Nc1ccccc1O,1.6,i,12.3,-1.5,81.2*,8.6
CCOc1ccc(/C=N/Nc2ccccn2)cc1OC,0.9,i,23.3,-1.1,79.9*,3.9
COc1ccc2nc(NC(=O)CN3CCOCC3)sc2c1,7.8,i,0.8,-2.1,10.9,·
CCCCc1ccc(NC(=S)NCCc2ccc(S(N)(=O)=O)cc2)cc1,-2.3,i,-2.1,0.5,0.2,·
C=CCOc1ccc(/C=N/Nc2ccccn2)cc1OC,0.0,i,8.4,-1.1,85.4*,1.0
CCc1c(C)[nH]c(C(=O)OCc2ccccc2)c1C,1.9,i,0.9,1.9,86.2*,7.6
Nc1ccccc1C(O)(Cc1ccccc1)c1ccccc1 (stereo not drawn),·,·,·,1.7,·,·
Oc1ccccc1N=Cc1ccc[nH]1,2.6,i,7.8,-1.4,97.4*,6.6
CC(NC(=O)CCCc1c[nH]c2ccccc12)c1ccc(F)cc1 (stereo not drawn),·,·,·,-0.7,·,·
COc1ccc(C(=O)NCc2nnc(SCC(=O)Nc3ccccc3OC)n2C)cc1,8.3,i,1.9,3.1,1.7,·
COc1cccc(NC(=O)CN(C)C(C)C(=O)Nc2ccc(S(=O)(=O)N3CCCC3)cc2)c1 (stereo not drawn),4.4,i,2.3,0.5,1.3,·
O=C(Nc1ccc(N2CCOCC2)cc1)c1cc2c(s1)CCCCC2,-2.1,i,2.7,2.6,75.3*,4.6
CC(=O)c1cnc(Nc2ccc(C)cc2)s1,0.9,i,14.2,-2.2,84.1*,3.3
COc1ccc2nc(NC(=O)CCNC(=O)c3ccccc3Cl)sc2c1,6.7,i,1.6,0.7,78.0*,2.9
COc1cc(NC(=S)N(C)CCC#N)c(OC)cc1Cl,-3.7,i,-0.6,-1.3,0.7,·
O=[N+]([O-])c1ccc(N2CCN(S(=O)(=O)c3ccccc3)CC2)cc1NCC1CCCO1 (stereo not drawn),0.1,i,2.2,0.3,-1.3,·
Cc1cc(C)nc(NS(=O)(=O)c2ccc(CC(C)C)cc2)c1,1.7,i,-0.7,0.5,0.2,·
SMILES,Wee1 stabilizer,HSV augment,TNF death inh,V-ATPase pHluor,zVAD death inh,zVAD death conf
CCOc1cc(C#N)ccc1OCC(=O)NNC(=O)CC1CCS(=O)(=O)C1 (stereo not drawn),·,·,·,7.6,·,·
CC(=O)Nc1ccc(C(=O)CSc2ncn(-c3ccccc3)n2)cc1,1.1,i,-5.0,-5.4,79.5*,0.9
O=C(O)c1ccc(-c2noc(-c3cccc(Cl)c3)n2)cc1,·,·,·,-2.1,·,·
O=C(Nc1nnc(-c2ccncc2)s1)Nc1ccccc1F,3.9,i,4.5,-1.1,78.4*,4.1
O=C(OCn1ncc(Br)c(Br)c1=O)c1ccc(F)cc1,2.1,i,-23.9,2.3,112.7*,135.9*
CCCN1C(=O)/C(=C/c2ccc3c(c2)OCO3)NC1=S,-2.0,i,45.6,-0.1,87.2*,90.4*
COC(=O)c1sccc1NC(=O)CC1C(=O)NCCN1C(=O)Nc1ccc(C(F)(F)F)cc1 (stereo not drawn),-0.3,i,0.8,-1.7,1.0,·
CCN1CCN(CC(=O)Nc2nc3ccc(OC)cc3s2)CC1,-2.3,·,2.4,0.3,83.7*,22.0
Cc1cnc(NC(=O)c2ccco2)s1,7.2,i,-0.2,-3.8,83.0*,9.6
Cc1ccc(Nc2nc(OC(C(F)(F)F)C(F)(F)F)nc(N3CCOCC3)n2)cc1,0.0,i,2.7,1.4,88.2*,2.0
CCOC(=O)C1CCN(S(=O)(=O)c2ccc3c(c2)CCN3C(=O)C2CCC2)CC1,·,·,·,0.4,·,·
Cc1ccc(C)c2sc(N3CCN(C(=O)c4ccc([N+](=O)[O-])o4)CC3)nc12,·,·,·,-5.2,·,·
CCCCCC(=O)N1C[C@@H](n2cc(-c3ccc(F)cc3)nn2)[C@H](O)C[C@@H]1c1ccc(Cl)cc1,·,·,·,1.7,·,·
CN=C1S/C(=C\c2cn(CC(=O)OC)c3ccccc23)C(=O)N1C,2.4,i,0.7,-4.4,75.4*,-0.2
O=C(NCCN1CCNC1=O)C1CCC(=O)N(Cc2cccc(C(F)(F)F)c2)C1 (stereo not drawn),·,·,·,-1.7,·,·
COc1ccc(/C=N/Nc2ccccn2)c(OC)c1OC,0.3,i,26.8,-4.3,82.7*,12.0
Cc1cnc(NC(=O)c2cc3c(s2)CCCC3)s1,-1.8,i,47.5,1.3,79.1*,79.0*
COc1cc(/C=N/NC(=O)c2sc(N)c(C#N)c2C)cc(Br)c1O,-2.2,·,5.4,2.2,99.4*,39.4
COc1cccc2cc(-c3cn4cccc(C)c4n3)c(=O)oc12,1.5,i,-2.2,-6.9,-0.3,·
O=C(COc1ccccc1)n1nc(-c2ccc(Cl)cc2)nc1NCc1ccco1,-0.3,i,-0.9,2.2,82.6*,-0.2
c1ccc(Nc2nc3ccccc3[nH]2)nc1,1.9,i,-0.5,-0.6,75.0*,7.7
CN1CCN(c2ccc(-c3ccnn3C(=O)Nc3cccc(C(F)(F)F)c3)cc2)CC1,6.1,i,6.1,-4.3,84.5*,50.8*
COCCNS(=O)(=O)c1ccccc1,-1.3,i,5.7,-0.8,-0.6,·
COC(=O)c1ccc(NC(=O)CN2CCN(CC#N)CC2)cc1,·,·,·,7.3,·,·
O=c1/c(=C\c2ccc(F)cc2)sc2n1CCCN=2,9.3*,i,-0.7,-4.8,75.8*,0.0
CSc1nccc(Oc2ccccc2Cl)n1,·,·,·,1.7,·,·
Cc1ccc(S(=O)(=O)N/N=C/c2ccc(OCC(=O)N3CCOCC3)cc2)cc1,2.5,i,2.0,0.6,2.9,·
COc1ccc2nc(NC(=O)CN3CCN(C)CC3)sc2c1,-0.2,i,-0.6,-0.3,92.0*,37.2
CNC(=O)c1ccc(-c2nc(-c3ccccc3)cs2)cc1,2.8,i,-0.7,0.4,12.1,·
S=c1[nH]nc(-c2ccncc2)n1/N=C/C(Cl)=C\c1ccccc1,-2.6,i,1.8,-1.1,84.9*,5.5
